Compounds with a hit are over-represented: about 8% of the library has one in this group of screens.
HT1080 IDH1KD tx: qHTS for induction of synthetic lethality in tumor cells producing 2HG: qHTS for the HT-1080-IDH1KD cell line; HT-1080 IDH1 knockdown viability, ATP luminescence, 48 h; Potency, µM (top dose mostly 46.1 µM), for inactives: at the highest dose activity, negative = toxicity, hits mostly cytotoxic; 360,000 tested, 2% active; AID 686971, 2013;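 also: 0% = DMSO wells and -100% = cell-free medium wells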
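IDH1KD HT-1080 cells, 750/well, RPMI + 5% FBS; compound pinned after 2 h settling; 48 h, 37 °C; CellTiter-Glo luminescence; % activity normalised to DMSO and no-cell wells; curves fitted, classed by r2 and efficacy.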
KB-V1 cytotox: qHTS assay for MDR1-selective chemotherapeutics: Primary screen using the drug-selected MDR subline cells KB-V1. Potency, µM (series often up to 46.1 µM), usual class: cytotoxic. KB-V1 MDR cells viability, CellTiter-Glo, 72 h. 400,000 tested, 3.4% active; also: % is scaled to controls: 0 for no effect and ±100 for the full control effect; nearly all actives have a fitted effect of over 60% in size
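KB-V1, DMEM (no phenol red) + 10% FBS; cpd pin-transferred, titration series; 72 h, 37 degrees C; CellTiter-Glo, luminescence. Data normalized, curve-fit.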
HT1080NT lethal: qHTS for induction of synthetic lethality in tumor cells producing 2HG: qHTS for the HT-1080-NT fibrosarcoma cell line; HT-1080-NT fibrosarcoma viability, CellTiter-Glo ATP luminescence, 48 h; Potency, µM (series often up to 46.1 µM), for the others: at the highest dose activity, negative = less viability, most hits filed as cytotoxic; 360,000 tested, 1.6% active; AID 686970, 2013;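 also: NT is the 2HG producing partner of a matched IDH1 knockdown line; 0% = DMSO-treated cells and -100% = media-only wells without cells; nearly all actives have a fitted effect of over 55% in size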
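Read-out is CellTiter-Glo luminescence after 10 minutes at room temperature, following 48 hours' compound treatment of HT-1080-NT cells (750 cells/well, RPMI, 5% FBS, 37 degrees C).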
MCF10A rerep: A quantitative high throughput screen for small molecules that induce DNA re-replication in MCF 10a normal breast cells; AID 624296, 2012; Potency, µM (top dose mostly 46.1 µM), for the others: at the top dose activity, positive = re-replication, most hits filed as activators; 350,000 tested, 2.9% active; MCF 10A DNA re-replication, Hoechst nuclear intensity, 48 h; also: % of control where 0% means no effect; nearly all actives have a fitted effect of over 50% in size
KB-3-1 cytotox: qHTS assay for MDR1-selective chemotherapeutics: Primary screen using the parental adenocarcinoma cell KB-3-1; KB-3-1 viability, CellTiter-Glo ATP luminescence, 72 h; AID 1347075, 2019; Potency, µM (top dose mostly 46.1 µM), most hits filed as cytotoxic; 400,000 tested, 1.4% active; also: % is scaled to controls: 0 for no effect and ±100 for the full control effect; nearly all actives have a fitted effect of over 60% in size
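72 h, 37 °C compound treatment of KB-3-1 parental cells; CellTiter-Glo added, 10 min, luminescence read. Data corrected against DMSO-only plates and normalized before curve fitting.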
SW480 rereplic: A quantitative high throughput screen for small molecules that induce DNA re-replication in SW480 colon adenocarcinoma cells | AID 624297, 2012 | 340,000 tested, 1.8% active | SW480 DNA re-replication, Hoechst DNA content imaging, 48 h | Potency, µM (doses to about 46.1 µM), without a hit: top-dose re-replication activation, actives largely listed as activators; also: % of control where 0% means no effect; nearly all actives have a fitted effect of over 55% in size
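Hoechst fluorescence of nuclei (405 nm excitation, 500-530 nm emission) measured by plate-scanning imager after 48 hr compound exposure at 37 C; re-replication scored as increased number of nuclei with elevated intensity.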
Starred values were filed as active, the others as inactive; i = inactive; u = inconclusive; x = not tested or not shown; [ ] = remark or other dose. Calls follow the shape of the dose curve; as a rule, active = well fitted curve in the direction sought with a large enough effect; inconclusive = small, poorly fitted or top-dose-only effect, or another doubt; inactive = no such curve, though single readings can be large; an effect the other way counts as inactive or inconclusive. Potency is read from the fitted curve at half-maximal effect.

SMILES	HT1080 IDH1KD tx	KB-V1 cytotox	HT1080NT lethal	MCF10A rerep	KB-3-1 cytotox	SW480 rereplic
c1ccc(-c2cc(NCCN3CCCCC3)c3ccccc3n2)cc1	21µM*	u	21µM*	13%	u	u
CC(C)=Nc1ccccc1C1COC(=O)C1=N (stereo not given)	5%	i	9%	-70%	i	0.52µM*
COc1ccc(Nc2ncc(C(=O)Nc3cc(Cl)c(OC)cc3OC)c3ccccc23)cc1	x	i	x	x	i	x
N#Cc1ccc(C(=O)N(Cc2ccco2)Cc2cccs2)cc1	x	i	x	x	i	x
COc1cc(C(C[N+](=O)[O-])c2c(C)[nH]c3ccccc23)ccc1O (stereo not given)	-11%	u	1%	0%	u	-1%
COCCNC(=O)CCCn1c(=O)[nH]c2ccsc2c1=O	x	u	x	x	i	x
CC1=CC(=O)C(C(C)C)=C/C1=C(\c1cc(C(C)C)c(OP(=O)(O)O)cc1C)c1ccccc1C(=O)O	23µM*	u	u	21µM*	16µM*	u
COc1cc(/C=N\Nc2nc3ccccc3[nH]2)cc(OC)c1OC	-20%	5.8µM*	-24%	u	i	0%
Cc1ccc(-n2cc(CN3CCN(Cc4nccn4C)CC3)c(-c3cccc(C)c3)n2)cc1	u	i	-19%	6%	u	17%
Cc1ccc2c(c1)C(c1ccc(F)cc1)N(C(=O)c1ccc(OC(C)C)cc1)CC(=O)N2 (stereo not given)	x	i	x	x	i	x
Cc1c(-c2ccccc2)nc2ccccc2c1C(=O)NCc1cccs1	-4%	12µM*	-5%	u	i	21%
COc1cccc(C(=O)/C(C#N)=N/Nc2cccc(-c3ccnc(C)n3)c2)c1	-28%	u	26µM*	9%	u	-2%
COC(=O)c1c(NC(=O)c2cc3ccccc3c(=O)o2)sc2c1CCCC2	x	i	x	x	i	x
C(=C\c1ccccc1)/CN1CCN(C(c2nnnn2Cc2ccccc2)C2CC2)CC1 (stereo not given)	u	u	18µM*	x	i	x
COc1ccc2c(c1)c(=O)c(S(=O)(=O)c1ccc(C)c(C)c1)cn2CC(=O)Nc1ccccc1	x	i	x	x	i	x
CCCCN(C)CCNC(=O)c1c2c(nc3ccccc13)C(=O)N(C1CCCCC1)C2	x	i	x	x	i	x
Cc1ccc(-n2c(C)nnc2SCC(=O)N2CCc3ccccc3C2)cc1C	0%	9.2µM*	14%	-1%	i	-4%
N#C/C(=C\c1cccc(O)c1)C(=O)N1CCCCC1	-11%	u	-1%	18µM*	i	u
Fc1ccc(Nc2nc(N3CCOCC3)c3ccccc3n2)cc1	-18%	16µM*	-1%	u	u	4%
Cc1cc2oc(=O)cc(CN(C)Cc3ccccc3)c2cc1C(C)C	-24%	u	-5%	15µM*	i	u
Cc1cc(C(=O)CSc2nnc(-c3ccco3)o2)c(C)n1C	-23%	u	-19%	21%	i	u
COc1cc(-c2nnc(NC(=O)CCS(=O)(=O)c3ccc(F)cc3)o2)cc(OC)c1OC	u	i	-4%	16µM*	i	23%
O=C(Cc1ccccc1)NNC(=O)Nc1ccc(Cl)c(Cl)c1	15µM*	i	-15%	u	i	-11%
Cc1c(NC(=O)/C(C#N)=C/c2ccc(-c3ccc(Cl)cc3)o2)c(=O)n(-c2ccccc2)n1C	-17%	u	-1%	-1%	i	15%
C/C(=N\NC(=O)c1ccccc1O)C1CC1	-15%	i	-29%	2%	i	16µM*
SMILES	HT1080 IDH1KD tx	KB-V1 cytotox	HT1080NT lethal	MCF10A rerep	KB-3-1 cytotox	SW480 rereplic
COc1cc(Br)cc(/C=N/NC(=O)Cc2ccc(C(F)(F)F)cc2[N+](=O)[O-])c1O	16µM*	i	u	u	u	24%
Cc1[nH]c2ccc(C(=O)OC(C)C(=O)NCc3ccccc3)cc2c1C (stereo not given)	u	16µM*	u	15µM*	16µM*	u
CN(C)C(=O)c1ccc(SC(=S)NCc2ccccc2)cc1	1%	u	u	x	6.5µM*	x
CCCCN1CC[C@H]2C=CC[C@@H](C(=O)NCc3cccnc3)[C@H]2C1=O	x	i	x	x	i	x
CN(C(=O)COC(=O)C1CCN(S(=O)(=O)c2c(Cl)cccc2Cl)CC1)c1ccccc1	-1%	i	-3%	2%	i	12%
COc1cccc(C(=O)Nc2nc3ccccc3[nH]2)c1	u	u	-27%	15%	u	2%[9.22 µM]
CN(CC(=O)NC(=O)NCc1ccccc1)CC(=O)Nc1ccc(Cl)c(C(F)(F)F)c1	u	u	18µM*	u	u	-46%
CN(C(=O)c1ccc(-c2nn(C)c(=O)c3ccccc23)cc1)C1CCCCC1	1%	4.1µM*	-21%	14%	18µM*	-7%
O[C@@H]1[C@@H](O)C=C2CCN3Cc4cc5c(cc4[C@H]1C23)OCO5 (stereo not given in full)	5.8µM*	5.2µM*	1.8µM*	1%	8.2µM*	u
COc1ccc(CN(C(=O)CSc2nnc(-c3c[nH]c4ccccc34)o2)c2ccc(F)cc2)cc1OC	u	15µM*	u	4.1µM*	u	7%
Cc1cc(C)c(-c2csc(Cc3nc(-c4cc5ccccc5oc4=O)cs3)n2)cc1C	-9%	u	-3%	14%	23µM*	8%
COc1cc(/C=N/OCC(=O)Nc2cc(C)cc(C)c2)ccc1OCc1ccc(Cl)cc1	-4%	21µM*	9%	20%	u	x
O=C(CSc1ccc(-c2ccco2)nn1)NCc1ccc(F)cc1	-6%	i	-3%	-9%	i	-6%
C=Cc1ccc(CSc2nc(-c3ccccc3Cl)nc3c2Cc2c(CO)cnc(C)c2O3)cc1	x	i	x	x	i	x
FC(F)(F)c1cc(Nc2ccccc2)nc(-c2ccccn2)n1	15%	i	7%	u	i	-24%
CN1C(C(=O)NC(C)(C)C)=CC(c2ccc3c(c2)OCO3)=NS1(=O)=O	x	i	x	x	i	x

Compound activity deposited in PubChem BioAssay by National Center for Advancing Translational Sciences (NCATS).
